Data published in PubChem BioAssay (NCI).
Compounds without any hit were thinned out: in the full panel of roughly 83,000, 20% have a hit.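 Note: values are percent growth. 100 is the growth of untreated cells, values between 100 and 0 indicate rising inhibition; between -100 and 0 indicates cell death.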 Calls of active or inactive are those of the source. The calls were made as follows: active = growth percent below 10; inactive = the rest.

Columns and labels:
Test in all cases: NCI-60 one-dose screen, 48 h (100 = growth as untreated, 0 = no growth, -100 = all killed)
Settings in all cases: 10 µM unless noted
[1] = test system: NCI-H23 lung
[2] = test system: NCI-H322M lung
[3] = test system: HOP-62 NSCLC
[4] = test system: NCI-H460 lung
[5] = test system: HOP-92 NSCLC
[6] = test system: NCI-H522 lung
[7] = test system: A549/ATCC NSCLC
[8] = test system: 786-0 renal
[9] = test system: COLO 205 colon
[10] = test system: DU-145 prostate
[11] = test system: K-562 leukemia
[12] = test system: MALME-3M melanoma
[13] = test system: MDA-MB-231 breast
[14] = test system: RXF 393 renal
[15] = test system: SF-268 CNS
[16] = test system: SF-295 CNS
[17] = test system: SF-539 CNS
[18] = test system: UACC-257 melanoma
[19] = test system: M14 melanoma
[20] = test system: HCT-15 colon

Measured: growth

COc1cc(NC(=O)CCSc2nc3ccccc3c(=O)n2CCc2ccccn2)cc(OC)c1OC
inactive: [1] 88.3% | [2] 88.8% | [3] 85.7% | [4] 83.5% | [5] 89.1% | [6] 25% | [7] 84% | [8] 84.3% | [9] 115% | [10] 103% | [11] 94.8% | [12] 59% | [13] 80.2% | [14] 75.2% | [15] 80.8% | [16] 88.4% | [17] 73.7% | [18] 93.2% | [19] 103% | [20] 96.4%

COc1cc(-c2c3c(cn2S(=O)(=O)c2ccccc2)-c2nc(N)sc2CC3)cc(OC)c1OC
inactive: [1] 44% | [2] 41% | [3] 53.5% | [5] 60.2% | [6] 19.9% | [7] 30.7% | [8] 43.4% | [12] 42.4% | [13] 19.3% | [15] 40.7% | [16] 11.2% | [18] 74% | [19] 34.4% | [20] 27.5%
active: [4] 6.37% | [9] -1.14% | [10] 0.0609% | [11] 8.08% | [14] 2.6% | [17] -31.8%

COc1ccc(S(=O)(=O)N(Cc2ccc3c(n2)C=CC(C)(C)O3)C2CCC2)cc1OC
inactive: [20] 13.5%
active: [1] -14.5% | [2] -20.1% | [3] 1.37% | [4] 1.79% | [5] -19.6% | [6] -27.7% | [7] -2.9% | [8] -26.5% | [9] 0.159% | [10] -8.1% | [11] 7.07% | [12] -36.9% | [13] 3.21% | [14] -20.2% | [15] -9.29% | [16] -43.3% | [17] 0.455% | [18] -13.9% | [19] -59.1%

O=c1c2cc(F)ccc2sc2c(NCCCNCCO)nc3ccc(Cl)cc3c12
inactive: [1] 81.6% | [2] 79.2% | [3] 61% | [5] 36.8% | [6] 49.1% | [7] 57.7% | [8] 58.8% | [10] 37.7% | [12] 106% | [13] 22.5% | [14] 61.1% | [15] 47.9% | [16] 91.3% | [17] 84.8% | [18] 97.9% | [19] 33.4% | [20] 51.2%
active: [4] -53.8% | [9] 3.05% | [11] -25.8%

Oc1[nH]c2ccccc2c1N=Nc1nnc2n1N=C(c1ccccc1)CS2
inactive: [1] 70% | [2] 104% | [3] 46.1% | [4] 83.3% | [5] 64.7% | [6] 43.6% | [7] 69.1% | [8] 82% | [9] 105% | [10] 84.1% | [11] 77.7% | [12] 103% | [13] 88.6% | [14] 82.4% | [15] 69.1% | [16] 99.9% | [17] 82.6% | [18] 79.6% | [19] 99.1% | [20] 105%

O=C(N/N=C/c1ccccc1Cl)C(=O)Nc1cccc(C(F)(F)F)c1
inactive: [1] 105% | [2] 108% | [3] 106% | [4] 99.4% | [5] 92.2% | [6] 105% | [7] 88.8% | [8] 103% | [9] 113% | [10] 101% | [11] 85.3% | [12] 111% | [13] 99.3% | [14] 97.9% | [15] 105% | [16] 87.7% | [17] 102% | [18] 103% | [19] 105% | [20] 97.1%

COc1cc(/C=C2\Oc3cc(OCCCN4CCCC4)ccc3C2=O)cc(OC)c1
active: [4] -71.1% | [11] -63.3% | [17] -90.3% | [19] -60.1% | [20] 5.66%
inactive: [1] 69.9% | [2] 77.1% | [3] 91.5% | [5] 67.6% | [6] 76.7% | [7] 33.2% | [8] 73.6% | [9] 71% | [10] 33.6% | [12] 93% | [13] 53.7% | [14] 60.4% | [15] 72.5% | [16] 85.7% | [18] 81.4%

COc1ccc(Cn2cc(Cn3c(=O)c(-c4nc5ccccc5[nH]4)cc4ccccc43)nn2)c(OC)c1OC
inactive: [2] 18% | [9] 13.5% | [12] 24.6% | [18] 46.9% | [20] 11.1%
active: [1] 4.71% | [3] 9.29% | [4] 1.94% | [5] -2.19% | [6] -1.1% | [7] 9.33% | [8] -50.1% | [10] -59.6% | [11] 9.91% | [13] 1.9% | [14] -28.4% | [15] 2.39% | [16] 1.99% | [17] -28.6% | [19] -50.3%
